In PubChem BioAssay (Tox21):
Unmarked numbers belong to inactive results. Calls of active or inactive are those of the source. The call rests on the fitted dose curve.

molecular target: Estrogen receptor (Homo sapiens) (UniProt P03372); experiment: qHTS assay to identify small molecule agonists of the estrogen receptor alpha (ER-alpha) signaling pathway in the presence of an antagonist (AID 1259383); details: VM7Luc4E2 cells, ERE-luciferase, +ICI-182,780, 22 h; series mostly up to 92.4 µM; activation: at the top concentration; further: top concentration of the series differs between compounds; nearly all actives have a fitted effect of over 15% in size
Text: National Center for Advancing Translational Sciences [NCATS] NIH Chemical Genomics Center [NCGC] U.S. Environmental Protection Agency [EPA] National Institutes of Environmental Health Sciences [NIEHS] National Toxicology Program [NTP] Assay overview: Estrogen receptor (ER), a member of nuclear hormone receptor plays an important role in development, metabolic homeostasis and reproduction. Two subtypes of ER, ER-alpha and ER-beta, have similar expression patterns with some uniqueness in both types. Endocrine disrupting chemicals (EDCs) and their interactions with steroid hormone receptors like ER causes disruption of normal endocrine function. Therefore, it is important to understand the effect of environmental chemicals in ER signaling pathway. For identifying ER agonists, VM7Luc4E2 cell line has been used in the current assay. VM7Luc4E2 cell line (provided by Denison MS, University of California) endogenously expresses full-length ER-alpha and is stably transfected with a plasmid containing four estrogen responsive elements (ERE) upstream of a luciferase reporter gene. This current screening for measuring luciferase reporter gene activity using VM7Luc4E2 cells against Tox21 10K library collection is a confirmation study on agonist mode screening in presence of ER-antagonist (ICI-182,780) at 10.0nM final concentration.
Assay Protocol Summary: VM7Luc4E2 cells were cultured in phenol red free assay medium containing 10% charcoal stripped FBS for 5 days prior to the assay. The cells were dispensed at 4,000 cells in 4uL of assay medium per well into white wall/solid-bottom 1536-well plates (Corning Life Sciences, Corning, NY) using a Multidrop Combi (Thermo Fisher Scientific Inc., Waltham, MA) dispenser. After the assay plates were incubated at 37C and 5% CO2 for 24hr, 1uL of 10.0nM (final concentration) ICI-182,780 or assay buffer was added using two separate tips of Flying Reagent Dispenser (FRD, Aurora Discovery, San Diego, CA). Then 23nL of compounds dissolved in DMSO at 15 concentrations and positive controls or DMSO only was transferred to the assay plates by a Pintool station (Wako, San Diego, CA). The assay plates were incubated at 37C and 5% CO2 for 22hr. For luciferase read, 4uL/well ONE-Glo reagent (Promega Corporation, Madison, WI) was added to each well using FRD and after 30min incubation at room temperature, luminescence signal was measured on ViewLux plate reader (PerkinElmer, Shelton, CT).
On the % scale 0 is the no-effect control and ±100 the full control effect.

Estrogen receptor (Homo sapiens), sequence (P03372 whole entry, looked up): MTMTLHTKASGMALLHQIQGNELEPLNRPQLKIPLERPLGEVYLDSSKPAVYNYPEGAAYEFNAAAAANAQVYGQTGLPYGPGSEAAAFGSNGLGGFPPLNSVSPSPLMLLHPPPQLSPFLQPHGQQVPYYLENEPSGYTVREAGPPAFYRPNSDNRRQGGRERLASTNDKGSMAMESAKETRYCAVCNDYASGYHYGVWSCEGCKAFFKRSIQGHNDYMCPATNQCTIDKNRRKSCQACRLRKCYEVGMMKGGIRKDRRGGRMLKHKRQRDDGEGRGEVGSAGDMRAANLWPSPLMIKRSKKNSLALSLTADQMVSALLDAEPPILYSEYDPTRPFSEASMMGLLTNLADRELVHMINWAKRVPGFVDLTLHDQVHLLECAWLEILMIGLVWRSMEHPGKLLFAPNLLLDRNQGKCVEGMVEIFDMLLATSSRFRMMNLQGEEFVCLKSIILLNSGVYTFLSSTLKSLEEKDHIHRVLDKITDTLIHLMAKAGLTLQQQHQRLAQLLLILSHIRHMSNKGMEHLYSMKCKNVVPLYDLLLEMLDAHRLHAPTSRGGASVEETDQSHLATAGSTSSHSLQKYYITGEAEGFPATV

Row | Structure (SMILES) | activation | Potency
1 | COc1nc(C)nc(NC(=O)NS(=O)(=O)c2ccccc2Cl)n1 | -0.781% | 
2 | O=C(O)CCCCCCNC1c2ccccc2CCc2ccccc21 | -0.287% [at 42.5 µM] | 
3 | O=[N+]([O-])c1cc(C(F)(F)F)c(Cl)c([N+](=O)[O-])c1Nc1ncc(C(F)(F)F)cc1Cl | -14.6% | 
4 | CNC(=O)CSP(=O)(OC)OC | -0.648% | 
5 | Brc1ccc(Oc2ccc(Br)cc2Br)c(Br)c1 | 6.73% | 
6 | CC(C)N(C(=O)SC/C(Cl)=C/Cl)C(C)C | -0.291% | 
7 | O=S(=O)(O)F | -0.265% | 
8 | CCOP(=O)(OCC)Oc1nc(Cl)c(Cl)cc1Cl | 0.517% | 
9 | COP(=S)(OC)Oc1nc(Cl)c(Cl)cc1Cl | 0.354% | 
10 | CCC(C)c1cccc(C(C)CC)c1O (stereo not given) | -1.62% | 
11 | COP(=O)(OC)Oc1ccc([N+](=O)[O-])cc1 | 1.86% | 
12 | CNC(=O)/C=C(\C)OP(=O)(OC)OC | 0.554% | 
13 | CCCCN(CCCC)C(=S)[S-].CCCCN(CCCC)C(=S)[S-].[Ni+2] | 1.17% [at 42.5 µM] | 
14 | Clc1ccc(C2(Cn3cncn3)OCCO2)c(Cl)c1 | 1.88% | 
15 | CC(Cc1ccc(OCC(=O)O)cc1)NCC(O)c1csc(C(F)(F)F)n1 (stereo not given) | -2.35% | 
16 | Oc1cc(Cl)c(Cl)c(Cl)c1Cl | -13.1% | 
17 | C=C(C)C(=O)[O][Sn]([CH2]CCC)([CH2]CCC)[CH2]CCC | -16.2% | 
18 | C=CCOC(=O)c1ccccc1N | 3.04% | 
19 | CCN(CC)C(=S)S |  | inactive
20 | CCOP(=S)(OCC)Oc1cc(C)nc(N(CC)CC)n1 | 0.552% | 

Row | Structure (SMILES) | activation | Potency
21 | Oc1ccc([C@H]2CNCc3c2ccc(O)c3O)cc1O | -3.32% [at 42.5 µM] | 
22 | CC(Cc1ccccc1)N(C)Cc1ccco1 (stereo not given) | 0.114% [at 42.5 µM] | 
23 | CN/C(=N\[N+](=O)[O-])NCc1cnc(Cl)s1 | -1.41% | 
24 | Cc1ccccc1OP(=O)(Oc1ccccc1C)Oc1ccccc1C | 3.38% | 
25 | Clc1ccc(C(Cl)(Cl)Cl)cc1Cl | 0.238% | 
26 | C#CCO | 0.495% | 
27 | Nc1ccc(N=Nc2ccccc2)cc1 | 1.08% | 
28 | CCC1COC(Cn2cncn2)(c2ccc(Cl)cc2Cl)O1 (stereo not given) | -0.363% | 
29 | S=C=Nc1ccccc1 | 11.3% | 
30 | CCN1CCC2(CC1)COc1cc3c(cc12)N(C(=O)c1ccc(-c2ccc(-c4nnc(C)o4)cc2C)cc1)CC3 | -0.671% | 
31 | CCOP(=S)(NC(C)C)Oc1ccccc1C(=O)OC(C)C (stereo not given) | -3.8% | 
32 | Nc1ccccc1-c1ccccc1 | 0.48% | 
33 | ClC(Cl)C(Cl)(Cl)Cl | -0.14% | 
34 | O=S1OCC2C(CO1)C1(Cl)C(Cl)=C(Cl)C2(Cl)C1(Cl)Cl (stereo not given) |  | inactive
35 | CC[C@H](C)[C@H]1O[C@]2(C=C[C@@H]1C)C[C@@H]1C[C@@H](C/C=C(\C)[C@@H](O[C@H]3C[C@H](OC)[C@@H](O[C@H]4C[C@H](OC)[C@@H](NC)[C@H](C)O4)[C@H](C)O3)[C@@H](C)/C=C/C=C3\CO[C@@H]4[C@H](O)C(C)=C[C@@H](C(=O)O1)[C@]34O)O2 | -15.5% | 
36 | O=C1C(Cl)=C(Cl)C(=O)C(Cl)=C1Cl |  | inactive
37 | O=C(O)[C@H](O)[C@@H](O)C(=O)O | -0.079% | 
38 | Nc1nc(N)nc(Cl)n1 | 1.42% | 
39 | Cc1c([N+](=O)[O-])c(C)c([N+](=O)[O-])c(C(C)(C)C)c1[N+](=O)[O-] | -2.56% | 
40 | COP(=S)(NC(C)C)Oc1ccc(C)cc1[N+](=O)[O-] (stereo not given) | 4.54% | 
